KDM5B inh: blocks human KDM5B histone demethylase activity. KDM5B demethylase, FDH-coupled NADH fluorescence (FDH is formaldehyde dehydrogenase). 220,000 tested, 2.6% active. Potency, µM (highest dose often 57.7 µM), actives largely listed as inhibitors. Q9UGL1. AID 1347165; active means well fitted inhibition curve with a large enough effect; inconclusive means small, poorly fitted or top-dose-only effect; inactive means no such curve, though single readings can be large or run the other way; further: nearly all actives have a fitted effect of over 70% in size
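Measured: NADH fluorescence change, 30 min, RT. System: KDM5BΔAP 200 nM final, H3K4me3 peptide, α-KG, Fe(II), ascorbate, NAD⁺ plus FDH, pH 7.5 HEPES. Compounds: titrated, 10 min pre-incubation with enzyme.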
IP6K1 inh: IP6K1 kinase inhibition. activity change, % (series mostly up to about 58 µM). Q92551. AID 1645851. 140,000 tested, 0.81% active. IP6K1 kinase, ADP-Glo luminescence, 2 h; hits give low values; in the data active means activity change below about -25%
Target sequence (Q92551 whole entry, looked up): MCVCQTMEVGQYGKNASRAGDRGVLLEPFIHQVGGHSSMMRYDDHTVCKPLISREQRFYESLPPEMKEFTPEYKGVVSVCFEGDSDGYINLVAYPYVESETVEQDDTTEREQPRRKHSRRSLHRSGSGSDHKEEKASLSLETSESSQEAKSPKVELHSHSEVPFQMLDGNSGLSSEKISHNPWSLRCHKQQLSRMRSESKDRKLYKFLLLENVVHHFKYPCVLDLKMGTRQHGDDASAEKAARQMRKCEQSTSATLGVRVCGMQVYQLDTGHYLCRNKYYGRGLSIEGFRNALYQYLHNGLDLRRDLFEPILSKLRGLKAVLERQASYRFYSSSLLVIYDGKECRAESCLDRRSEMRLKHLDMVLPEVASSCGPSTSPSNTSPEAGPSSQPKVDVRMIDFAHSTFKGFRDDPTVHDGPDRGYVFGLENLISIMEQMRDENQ
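ADP-Glo luminescence measures ADP made by human IP6K1 during a 2 h RT reaction with ATP/IP6 (mix at 1.3 mM/130 uM); top library doses 57.5 and 19.1 uM final.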
A number is an active result; 0 = inactive; ? = inconclusive; - = not tested or not shown. This is a sample that favours compounds with a hit; in the whole collection about 2.8% have one here.

SMILES | KDM5B inh | IP6K1 inh
COc1cc(-c2ccnc3nc(Cc4ccc(F)cc4)nn23)cc(OC)c1OC | ? | 0
O=C1CCC2(CNC(=O)C3CCC3)CCCC=C2N1 (stereo not drawn) | 0 | 0
Cn1ncc2c(C(=O)NCc3cccnc3)cc(-c3ccccc3F)nc21 | - | 0
COC(=O)CNC(=O)c1nc(-c2ccsc2)c2cnccn12 | 40µM | 0
CN1CCC(N2CC[C@H](c3nc4ccc(C#N)cc4[nH]3)C2)CC1 | 35µM | 0
Cc1ccc(-c2ccc3nnc(CNC(=O)c4ccn[nH]4)n3n2)cc1C | ? | 0
COc1ccc(CN2C(=O)[C@@H]3C[C@@H](O)CN3C3(CN(C4CCC4)C3)C2=O)cc1 | 0 | 0
CCOC(=O)N1CCC2(CC1)N=C(CCC(C)C)NC2=O | 0 | 0
OC[C@@H]1CN(Cc2ccco2)C[C@H]1c1ccncc1 | 0 | 0
O=C(NCCc1cccc(F)c1)C1CC(=O)N(c2n[nH]c3cccc(F)c23)C1 (stereo not drawn) | 22µM | 0
CCCN1CCN(c2ccc(C(=O)NC3(C(=O)NCC#N)CCCCC3)cc2)CC1 | - | 0
CNC(=O)c1cc(C)nc2onc(C3CCCN([S+](=O)([O-])c4ccccc4)C3)c12 (stereo not drawn) | - | 0
c1coc(CN2CC[C@H](c3nnc(-c4ccncc4)o3)C2)c1 | 0 | 0
COc1ccccc1C(=O)N1CCCN(c2nnc3cccc(C)n23)CC1 | 25µM | 0
O=C(NC[C@H]1Cn2ccnc2CO1)c1ccc(C(F)(F)F)cc1 | 0 | 0
Cc1ccc(C)c(-n2nc(-c3c(C)nc4scc(CC(=O)NC(C)C(C)C)n4c3=O)cc2C)c1 (stereo not drawn) | ? | 0
CC(C)(C)c1nc(C(=O)NCc2cccnc2)n2ccccc12 | 100µM | 0
COc1ccc(CCc2nc3nccc(-c4ccc(OC)c(OC)c4)n3n2)cc1OC | ? | 0
Cn1c(=O)c2ccnn2c2ccc(C(=O)Nc3ccc(N4CCOCC4)cc3)cc21 | 0 | 0
CC(C)NC(=O)[C@@H]1C[C@@H](NC(=O)c2cnc3c(O)cccn3c2=O)CN1C | 35µM | 0
Cc1ccnc(C(NC(=O)CCc2cc3n(n2)CCCNC3)C2CC2)c1 (stereo not drawn) | 28.2µM | 0
N#Cc1cccc(CN2CCc3nc(C(=O)NCC4CC4)oc3CC2)c1 | ? | 0
CCc1[nH]c2c(CNC(=O)c3cnc(C)nc3)cc(C)cc2c1C | ? | 0
CSc1nnc2c(n1)OC(c1cc3c(cc1Br)OCO3)N(C(C)=O)c1ccccc1-2 (stereo not drawn) | 0 | -
COc1ccc(-c2cc(C(=O)NCc3cc(C)on3)c3c(c2)N(C)CCO3)cn1 | 35µM | 0
SMILES | KDM5B inh | IP6K1 inh
O=C(Cc1c[nH]c2ncc(-c3ccccc3)cc12)NCCc1ccccc1 | 0 | 0
CC(C)CN1CCC2(CC1)CC(C(=O)N1CCOCC1)N(C)C2 (stereo not drawn) | - | 0
Cc1noc(C)c1CN1CCc2nc(C(=O)Nc3ccccc3)oc2CC1 | ? | 0
C=C1C(=O)O[C@@H]2/C=C(\C)C(=O)/C=C/[C@](C)(O)C[C@@H](OC(=O)C(C)C)[C@@H]12 | - | 0
O=C(NC1CC(c2nnc(CO)n2C2CC2)C1)c1nc2ccccc2[nH]1 (stereo not drawn) | 32µM | 0
CN1CCc2[nH]cnc2C12CCN(C(=O)c1cc(=O)[nH]c3ccccc13)CC2 | 20µM | 0
Fc1cc(F)cc(Cc2nc3nccc(-c4ccco4)n3n2)c1 | 25µM | 0
COC[C@@H]1CN(Cc2cn(C)nc2C)C[C@H]1C(=O)NC1CC1 | 0 | 0
COc1cc(-c2nn(C3CCC(N4CCN(C(C)=O)CC4)CC3)c3ncnc(N)c23)ccc1NC(=O)c1cc2ccccc2n1C (stereo not drawn) | - | 0
Cn1c(-c2ccc(CN3CCc4[nH]cnc4C3C(=O)O)o2)nc2ccccc21 (stereo not drawn) | 28.2µM | 0
CCc1nncn1C1CCN(C(=O)c2cccc(C)c2)CC1 | 0 | 0
Cn1c(CN2CCCC2)nnc1C1CCN(C(=O)c2ccc(=O)[nH]c2)CC1 | 0 | 0
COc1ccc(-c2nc3c([nH]2)CC(C)(C)CNC3=O)cc1OC | 32µM | 0
Cn1c(=O)n(C)c2cc(N3CCCCC3)c(NC(=O)COc3ccc(Cl)cc3)cc21 | 0 | -
COc1cccc(-c2nc3cnccn3c2NCCC(=O)Nc2ccc(F)cc2C)c1 | 28µM | 0
CN1C[C@@H](NC(=O)Nc2ccccc2)C[C@H]1c1nc(-c2ccc(F)cc2)no1 | 0 | 0
Cc1cc(=O)n(CC(=O)Nc2ccc(Br)cc2F)c(N2CCc3ccccc3C2)n1 | 14µM | 0
Cc1cccc2cc(-c3noc(-c4ccc(C(C)(C)C)cc4)n3)c(=O)[nH]c12 | 0 | -
OC[C@@H]1CN(Cc2cccc3[nH]ccc23)C[C@H]1c1ccncc1 | 25µM | 0
COc1ncccc1-c1cc(-c2cccnc2)c2cncn2c1 | 35.5µM | 0
CC1(CCCCc2ccccc2)COc2ccc(C(=O)Nc3cccnc3)cc2N1 (stereo not drawn) | 28µM | 0
O=C(c1cnccn1)N1CCCCCCn2c(nnc2-c2ccc(F)cc2)CC1 | 0 | 0
Cc1noc(-c2ccc3c(c2)OCO3)c1C(=O)NCc1ccccc1 | 28µM | 0
CC(=O)Nc1ccc(CN2C3CCC2CN(C(C)C)C3)cc1 | 0 | 0
CCCC(C)NC(=O)CN1CCN(c2cccc(C(F)(F)F)c2)CC1 (stereo not drawn) | 0 | -
SMILES | KDM5B inh | IP6K1 inh
Cc1cccc(NC(=O)CSc2cn(CC(=O)N3CCOCC3)c3ccccc23)c1 | 0 | 0
CC(C)(C)CC(=O)Nc1nc2c(s1)C[C@@H]1[C@](C)(CO)[C@H](O)CC[C@@]1(C)[C@@H]2CC(=O)NCc1ccco1 | 0 | 0
C[C@@H](NC(=O)Nc1cccnc1)c1onc(-c2ccc(F)cc2)c1C(=O)O | 0 | 0
COc1ccc(-c2ccccc2C(=O)N(C(C)C)C(C)C)c2cccnc12 | ? | 0
O=C(NCCn1ccnc1-c1cc2n(n1)CCCNC2)c1ccncc1 | ? | 0
CC(=O)c1ccc(C(=O)N(C)Cc2ccncc2)s1 | 0 | -
CCN(CC)c1cc(CCC(=O)N(C)Cc2ccccc2)ccn1 | 22µM | 0
CC(C)NC(=O)c1nc(-c2cccc(C(F)(F)F)c2)c2ccccn12 | ? | 0
CC(C)Cc1nc2cccnc2n1C1CCN(S(=O)(=O)c2ccc3c(c2)CCCC3)CC1 | 0 | -
COc1ccc(-c2[nH]nc3ncc(-c4ccccc4OC)nc23)c(C)c1 | ? | 0
CN1CCc2[nH]cnc2C12CCN(C(=O)c1cccc(-n3cccn3)c1)CC2 | 0 | 0
COc1ccc(NC(=O)C2(C)CCCc3cnc(Nc4ccccc4)nc32)cn1 (stereo not drawn) | ? | 0
CC(C)c1noc(-c2cn(C3CCN(C(=O)c4cccc5[nH]ccc45)CC3)nn2)n1 | 28µM | 0
Cc1onc(-c2ccccc2Cl)c1C(=O)N1CCN(S(=O)(=O)c2ccc3c(c2)CCC3)CC1 | 0 | -
COc1ccc(N2CC(COc3ccccc3)Oc3nc(C)ccc3C2=O)cc1 (stereo not drawn) | - | 0
O=C(c1nc(-c2ccc(Cl)cc2)c2cnccn12)N1CCOCC1 | 32µM | 0
CN(c1ccccc1)c1ccc2nnc(-c3cc(C(=O)NCCc4ccccc4)ccn3)n2n1 | ? | 0

Bioassay records (PubChem)
